# Measured values: PubChem BioAssay AID449762 (Southern Research Specialized Biocontainment Screening …, 2010)
# Values joined by “and” are separate entries in the source; they are usually repeats but may differ in a detail not shown here. Identical values can stand only once. Hit rate of the full screen: of about 330,000 compounds, about 1,900 (0.58%) were called active. Inconclusive results (about 4%) are left out. Rule as the data show it: inconclusive = inhibition above about 70% without an active follow-up result; inactive = below that. A selection follows. Potency and affinity values are given separately.
# Experiment: M. tuberculosis growth inhibition, HTS (AID 449762);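 also: bacterial growth assessed after seven days of incubation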
# Conditions: M. tuberculosis H37Rv growth inhibition, 7H9 media; at 25 µM; hits give high values
row,SMILES,inhibition
1,COc1ccc(NC(=O)Cn2c(=O)n(-c3ccc(OC)cc3OC)c(=O)c3c(C)c(C)sc32)cc1,-0.67% (inactive)
2,CC(C)N(CC(N)=O)c1ccc(S(=O)(=O)N2CCCC2)cn1,-5.77% (inactive)
3,NC(=O)C1CCN(C(=O)COc2ccc3ccc(=O)oc3c2)CC1,-9.39% (inactive)
4,CCOC(=O)C1=C(C)Nc2nc(SCC)nn2C1c1ccc(OC)cc1 (stereo unspecified),5.22% (inactive)
5,CCOC(=O)C1=C(C)Nc2nc(SC)nn2C1c1ccc(C(=O)OC)cc1 (stereo unspecified),-5.54% (inactive)
6,O=C(NCc1ccccc1)c1nccnc1CO,0.4% (inactive)
7,CN(C)S(=O)(=O)c1ccc(C(=O)NCc2nnc(SCC(=O)c3ccccc3)o2)cc1,-10.3% (inactive)
8,COc1cc(O)c(C(CCN2CCCC(C)C2)c2cc(OC)c(OC)c(OC)c2)c(OC)c1 (stereo unspecified),-1.23% (inactive)
9,O=C(Nc1ccc(-c2nc3ccccc3s2)cc1)c1cc(-n2cnnc2)ccc1Cl,-1.18% (inactive)
10,Cc1ccc(-c2nc3ccccc3s2)cc1NC(=O)c1cc(-n2cnnc2)ccc1Cl,3.06% (inactive)
11,Cc1cc(C)c(NC(=O)Cn2ncc3ccccc32)c(C)c1,-0.59% (inactive)
12,COC(=O)c1ccc(OC(=O)c2cccs2)cc1,19.3% (inactive)
13,Cc1ccc(N2C(=O)C3CCCN3C2=S)c(C)c1 (stereo unspecified),5.68% (inactive)
14,Nc1ncc([N+](=O)[O-])cc1S(=O)(=O)c1ccccc1,2.55% (inactive)
15,NS(=O)(=O)c1ccc(S(=O)(=O)c2ccccc2)nc1,1.3% (inactive)
16,C#CCNC(=O)C1=C[C@@H](C)C[C@@H](OCc2ccc(CO)cc2)O1,2.19% (inactive)
17,COc1ccc(-c2cc(-n3c(C(F)(F)F)nc4ccccc43)n(CCC#N)n2)cc1,5.23% (inactive)
18,COc1ccc(-c2cc3nc(-c4ccccc4)cc(N4CCC(O)CC4)n3n2)cc1,8.92% (inactive)
19,Cc1ccc(S(=O)(=O)Nc2c(C)n(C)n(-c3ccccc3)c2=O)cc1C(=O)NCc1ccccc1,-5.64% (inactive)
20,COc1ccc(N=NC2=C(O)CC(C)(C)CC2=O)cc1,-3.64% (inactive)
21,Cc1nc2ccc(N=NC3=C(O)CC(C)(C)CC3=O)cc2s1,1.45% (inactive)
22,COc1ccc(CCN2CC(O)=C(c3nc(C)cs3)C2=N)cc1OC,7.01% (inactive)
23,COc1cccc(OCc2cc(C(=O)NCCN3CCCCC3CO)no2)c1 (stereo unspecified),-19.8% (inactive)

row,SMILES,inhibition
1,Cc1ccc(NNc2c(C)nc3ccccc3nc2=O)cc1,42.5% (inactive)
2,Cc1ccc2nc(-c3ccccc3)c(-c3ccccc3)nc2c1,2.44% (inactive)
3,O=C(Nc1ccc(S(=O)(=O)Nc2ncccn2)cc1)c1ccco1,-1.81% (inactive)
4,COc1ccc(/C=C2\SC(=O)N(CCNC(=O)Cn3[nH]c(=O)c4ccccc4c3=O)C2=O)cc1,1.03% (inactive)
5,COc1ccc(C2SCC(=O)N2c2ccc(C)cc2)cc1 (stereo unspecified),-1.14% (inactive)
6,CCC(=O)N1N=C(c2ccccc2)CC1c1ccc([N+](=O)[O-])cc1 (stereo unspecified),2.69% (inactive)
7,COc1ccc(C2CC(c3cccs3)=NN2S(C)(=O)=O)cc1 (stereo unspecified),-0.06% (inactive)
8,COc1ccc(O)c(C2=Nc3ccccc3N=C(c3cccs3)C2)c1,-0.29% (inactive)
9,O=C(O)C1CC(c2ccccc2)=Nc2ccccc2S1 (stereo unspecified),13.4% (inactive)
10,O=C(Nc1ccccc1)N1CCC(O)(c2cccc(C(F)(F)F)c2)CC1,1.21% (inactive)
11,CCN(CC)CCCN=C1N[C@@H](c2cccc(F)c2)C(C(=O)OC)=C(C)N1Cc1ccccc1,-0.31% (inactive)
12,CC(C)C(NC(=O)OCc1ccccc1)C(=O)OCC(=O)NCc1ccco1 (stereo unspecified),8.7% (inactive)
13,Cc1ccc(C(=O)NNC(=O)c2cccc(C)c2)cc1,-4.89% (inactive)
14,CCOc1ccc(S(=O)(=O)Nc2ncn[nH]2)cc1,1.15% (inactive)
15,COc1ccc2c(c1)c(C(C)=O)c(C)n2C,4.3% (inactive)
16,CCOC(=O)c1c(C)n(C)c2ccc(OC(=O)c3ccc([N+](=O)[O-])cc3)cc12,25.7% (inactive)
17,CC12CCC(=O)N1C(C(=O)N1CCN(c3ccc(C(F)(F)F)cc3[N+](=O)[O-])CC1)CS2 (stereo unspecified),4.09% (inactive)
18,CC1(c2nnc(-c3ccccc3)o2)CC(c2ccncc2)=NO1 (stereo unspecified),10.1% (inactive)
19,CC1(c2nnc(-c3ccccc3)o2)CC(c2ccccc2)=NO1 (stereo unspecified),4.65% (inactive)
20,Cc1nc(C)c(-c2csc(Nc3ccccn3)n2)s1,5.67% (inactive)
21,O=S(=O)(c1cccc2cccnc12)N1CCN(c2ccccn2)CC1,-2.85% (inactive)
22,COc1ccc(S(=O)(=O)N2CCN(CC(=O)Nc3ccccc3OC)CC2)cc1,5.95% (inactive)
23,FC(F)Oc1ccc(NC(=S)Nn2cnnc2)cc1,-3% (inactive)

row,SMILES,inhibition
1,COc1ccc(CNC(=O)C[C@H]2C(=O)N(c3ccccc3)C[C@@H]2Cc2ccccc2)cc1,0.74% (inactive)
2,CC1Cc2ccccc2N1C(=O)CSc1nc2ccccc2n1CC(=O)N1CCOCC1 (stereo unspecified),7.22% (inactive)
3,C=CCNC(=O)c1onc(CSc2ccc(OC)cc2)c1C(=O)O,4.85% (inactive)
4,C=CCNC(=O)c1onc(CSc2ccc(Cl)cc2)c1C(=O)NCC=C,27.7% (inactive)
5,CCN(CC)S(=O)(=O)c1ccc(N2CCCC2)c(NC(=O)C2=COCCO2)c1,-7.17% (inactive)
6,Cn1c(CSCc2ccc(F)cc2)n[nH]c1=S,-6.48% (inactive)
7,FC(F)(F)c1cccc(-c2cc(C3CCNCC3)[nH]n2)c1,6.36% (inactive)
8,COC(=O)CCN1CCC(c2cc(-c3cccc(C(F)(F)F)c3)n[nH]2)CC1,5.38% (inactive)
9,O=C(CC1C(=O)NCCN1Cc1ccc(F)cc1)NCCCn1cccn1 (stereo unspecified),-1% (inactive)
10,O=S(=O)(NCCc1cn2ccccc2n1)c1ccc2c(c1)OCCO2,-2.59% (inactive)
11,Cc1c(C(=O)NCc2ccc(S(N)(=O)=O)cc2)oc2ccc(Cl)cc12,-4.55% (inactive)
12,COc1cc2nc(Nc3cccc(F)c3)nc(N)c2cc1OC,34.9% (inactive)
13,COc1cc2nc(N3CCN(C(=O)c4ccco4)CC3)nc(N)c2cc1OC,-7.62% (inactive) and 1.49% (inactive)
14,COc1cc2nc(Nc3ccc(F)cc3)nc(N)c2cc1OC,23.2% (inactive)
15,COc1cc2nc(N3CCNCC3)nc(N)c2cc1OC,-16.4% (inactive)
16,CCn1c(O)c(N=Nc2cccc(S(=O)(=O)N3CCOCC3)c2)c(=O)n(CC)c1=S,-2.11% (inactive)
17,O=C(Nc1cccc(C(=O)N2CCCc3ccccc32)c1)c1ccccc1,6.88% (inactive)
18,COc1ccccc1C(=O)NC(=O)Nc1c(C)cc(C)cc1C,1.95% (inactive)
19,COc1ccc(-c2nc(-c3ccncc3)no2)c(OC)c1,4.47% (inactive)
20,COc1ccc(S(=O)(=O)N2CCC(c3cc(-c4cccc5ccccc45)n[nH]3)CC2)cc1,66.5% (inactive)
21,COc1cccc(NS(=O)(=O)c2nc3nc(C)cc(C)n3n2)c1,-2.88% (inactive)
22,COc1ccc(S(=O)(=O)Nc2c(F)cccc2F)cc1,6.44% (inactive)
23,COc1ccc(CNS(=O)(=O)c2cc3c4c(c2)C(C)C(=O)N4CCC3)cc1 (stereo unspecified),-1.95% (inactive)

row,SMILES,inhibition
1,COc1ccc(CCC(=O)NCCS(=O)(=O)N2CCN(c3ccccc3F)CC2)cc1,9.75% (inactive)
2,CN1CCCN(C(=O)c2cccc(Br)c2)CC1,-4.86% (inactive)
3,c1ccc(-c2ccccn2)nc1,11.8% (inactive)
4,c1ccc(-c2nnc(-c3ccccn3)c(-c3ccccn3)n2)nc1,0.73% (inactive)
5,c1ccc(-c2nc(-c3ccccn3)nc(-c3ccccn3)n2)nc1,14.8% (inactive)
6,CC(C)Nc1nc(-c2ccccn2)nc(-c2ccccc2)c1C#N,-1.18% (inactive)
7,O=C(NCC(c1cccnc1)N1CCN(c2ccc(F)cc2)CC1)Oc1ccccc1 (stereo unspecified),-8.33% (inactive)
8,CCc1cccc(NC(=O)CCCN2C(=O)NC(C)(C)C2=O)c1,-11.7% (inactive)
9,C[C@@H]1CCCCCCCCC(=O)OCCN(C(=O)OC(C)(C)C)[C@H](C)CCCCCCCCC(=O)OCCN1C(=O)OC(C)(C)C,3.06% (inactive)
10,C[C@@H]1CCCCCCCCC(=O)OCCN(C(=O)OC(C)(C)C)[C@H](C)CCCCCCCCC(=O)OCCN(C(=O)OC(C)(C)C)[C@H](C)CCCCCCCCC(=O)OCCN(C(=O)OC(C)(C)C)[C@H](C)CCCCCCCCC(=O)OCCN1C(=O)OC(C)(C)C,-0.93% (inactive)
11,COc1ccc(N2CCN(C(=O)CCNS(=O)(=O)c3ccc(C)cc3)CC2)cc1,-1.98% (inactive)
12,C[C@H](NC(=O)N1CCn2c1nc1ccccc12)C(=O)N1CCCCC1,-4.78% (inactive)
13,CN(CCOc1ccccc1)C(=O)C1CCC(=O)N(CCCN2CCOCC2)C1 (stereo unspecified),14.5% (inactive)
14,Nc1nc2ccccc2n1CCOc1ccc(Cl)cc1,9.81% (inactive)
15,Nc1nc2ccccc2n1CCOc1ccc(F)cc1,41.5% (inactive)
16,CN(C)S(=O)(=O)c1cc(NC(=O)CN2CCN(c3ccccc3)CC2)ccc1Cl,1.87% (inactive)
17,Cc1cc(C2=NNC(=NC3CC3)SC2)c(C)n1-c1c(C)n(C)n(-c2ccccc2)c1=O,0.5% (inactive)
18,CN=C1NN=C(c2cc(C)n(-c3c(C)n(C)n(-c4ccccc4)c3=O)c2C)CS1,10.5% (inactive)
19,CCN=C1NN=C(c2c[nH]c3ccccc23)CS1,0.3% (inactive)
20,c1ccc2c(C3=NNC(=NC4CC4)SC3)c[nH]c2c1,-4.02% (inactive)
21,COc1ccc(CC(=O)Nc2ccc(C#N)c(Cl)c2)cc1S(=O)(=O)N1CCOCC1,3.7% (inactive)
22,COc1ccnc(Oc2ccc(F)cc2)c1C(=O)N/C=N/OCc1cccc(F)c1,24.6% (inactive)
